# The campaign covered roughly 48,000 compounds. About 13,000 (27%) showed an effect of 50% or more. This is one part of the list.
# System: Wolbachia pipientis
# Test: Anti-Wolbachia Cell-Based Screen
# Assay type: functional
# Parameters: scale not given: in the data most compounds retested in dose-response had high values
# Conditions: 5 µM
row,Compound,Percent Effect [%]
1,Cn1nc2c(cc1=O)CN(Cc1coc(-c3cccs3)n1)CC2,1.365
2,N#Cc1ccc(S(=O)(=O)Nc2ccc(N3CCOCC3)cn2)cc1,1.293
3,CC(=O)N1CCC2(CC1)CC(NS(C)(=O)=O)c1ccccc1O2 (stereo unspecified),119.8
4,CC(C)CCn1cc(C(=O)NC2CCS(=O)(=O)C2)c2ccccc2c1=O (stereo unspecified),143.5
5,Cl.O=C(C1CC1)N1CCC2(CC1)CNc1ccc(F)cc12,-2.948
6,Cc1nn(C)c(Cl)c1C1CCCN1CC(=O)NCc1ccco1 (stereo unspecified),93.09
7,CC(C)Oc1ccc(NCc2ccc([S+](C)[O-])cc2)c(F)c1 (stereo unspecified),7.808
8,CC(O)CN1CCC(CN(C)Cc2ccc(C(N)=O)cc2)CC1 (stereo unspecified),3.378
9,COCC(O)CNC(=O)c1coc(COc2cccc(F)c2)n1 (stereo unspecified),3.844
10,Cn1ncc(C(=O)OCC2CC(=O)N(c3ccccc3)C2)c1C(F)F (stereo unspecified),-5.382
11,Cc1ccc(NC(=O)N2CCN(Cc3noc(C4CC4)n3)CC2)cc1,4.61
12,CCOc1ncccc1CNC(=O)N1CCCC1c1ccncc1 (stereo unspecified),0.3129
13,Cc1cc(=O)n2c(n1)SCC2CC(=O)NCc1cc(-c2ccco2)on1 (stereo unspecified),1.39
14,Cc1cc(S(C)(=O)=O)c(C)c(S(=O)(=O)NCC2CCCO2)c1 (stereo unspecified),-7.327
15,CC(C)c1noc(CN2CCN(C(=O)c3cc(Cl)ccc3F)CC2)n1,113.5
16,CC(=O)N1CCC(c2cc(C(F)(F)F)nc3nccn23)CC1,113.6
17,CCc1nc(CN2CCc3c(ncn3C3CC3)C2)cs1,49.69
18,Cc1ccc([C@H]2CN(CCO)C[C@@H]2NC(=O)CN2CCCCC2=O)o1,92.71
19,CCCc1noc(C(C)N2CCN(c3ccc(C#N)cn3)CC2)n1 (stereo unspecified),130.1
20,CCS(=O)(=O)N1CCC2(CC1)CN(c1cccnc1)C(=O)CO2.O=C(O)C(F)(F)F,93.05
21,CN(Cc1nccn1CC(F)(F)F)C(=O)c1ccc2c(c1)OCO2,110.7
22,Cc1cccc(C(=O)N2CCCSCC2CN2CCCC2)c1 (stereo unspecified),114.9

row,Compound,Percent Effect [%]
1,Cc1nn(C)c(N(C)C)c1CNCc1cccc(Cn2cccn2)c1,3.492
2,COc1ccccc1CC(=O)NC(CC(=O)O)c1ccc(C)cc1 (stereo unspecified),-6.3
3,CCc1nc(Cn2cncc(Br)c2=O)no1,3.979
4,c1ccc(-c2noc3c2CN(CC2CC2)CC3)cc1,5.665
5,CCc1ccc(C(=O)N2CCC(c3nncn3CC)CC2)o1,130.6
6,O=C(Cc1ccc2c(c1)CCO2)Nc1ccc(-n2cncn2)nc1,-5.052
7,COCCn1ccnc1C1CCCN(C(=O)CSCC2CC2)C1 (stereo unspecified),-1.205
8,Oc1nc(N2CCOCC2)nc2c1CCN(Cc1cccnc1)CC2,-6.583
9,COc1ccc(CN2CCCC2)cc1Oc1cccc(C#N)n1,4.454
10,Cc1nn(C)c(C)c1C1COCCN1C(=O)c1ccc(Cl)o1 (stereo unspecified),70.94
11,CC(=O)Nc1nc(-c2ccc(F)cc2)c[nH]1,8.711
12,CC(C)c1noc(CCC(=O)Nc2cc(F)ccc2F)n1,6.757
13,COc1ccccc1C(=O)Nc1c(F)c(C(=O)N2CCCC2)nn1C,113.5
14,O=C(c1ccccc1)N1C[C@@H]2CC[C@H](C1)N(C(=O)CN1CCOCC1)C2,-9.595
15,Cn1c(=O)[nH]c(=O)n2c(CC(=O)Nc3ccc(Cl)c(Cl)c3)cnc12,103.6
16,COc1cccc(N2CCN(CC[C@H](O)c3ccccc3)CC2=O)c1,-29.06
17,Cc1nc(N2CCOCC2)nc2c1CCN(C(=O)C1(C#N)CC1)CC2,-22.43
18,Cc1cccc(C(=O)N2CCCN(CCc3scnc3C)CC2)c1,-3.968
19,COCCN1CCCn2cnc(CNC3CCCC3)c2C1.Cl.Cl,-22.39
20,Cc1noc(C)c1CN(C)Cn1nccc1-c1cccnc1,-3.571
21,COc1ccc2c(CN3CCN(Cc4cccc(F)c4)CC3)n[nH]c2c1,2.522
22,CC(=O)NCC(=O)N1CCN(Cc2cccnc2)c2ncccc2C1,-23.25

row,Compound,Percent Effect [%]
1,O=C(C1=NN(Cc2ccccc2)c2ccccc2S1(=O)=O)N1CCCC1,25.7
2,OC(COc1ccccc1)CN1CCC(c2ccn[nH]2)CC1 (stereo unspecified),2.003
3,Cn1ccc(C(=O)NC2CCC23CCN(C(=O)c2ccccn2)CC3)c1 (stereo unspecified),-6.667
4,CC(C)N(C)C(=O)C1=NOC2(CCN(C(=O)NCc3cccnc3)C2)C1 (stereo unspecified),-9.701
5,O=C(O)C(F)(F)F.O=C(c1cccc(F)c1)N1CCC2(CC1)CC(N1CCOCC1)C2,110.5
6,O=C(C1CC=CC1)N1C[C@@H]2CN(Cc3ccsc3)CCO[C@@H]2C1.O=C(O)C(F)(F)F,1.635
7,Cc1ccc(C(O)CNC(=O)NCc2nc(C)cs2)cc1 (stereo unspecified),-27.45
8,COc1c(CNC2(c3noc(C)n3)CCC2)c(C(C)C)nn1C.Cl,-8.281
9,Cc1cc(C2CCCN(CCNS(=O)(=O)c3ccccc3)C2)n[nH]1 (stereo unspecified),94.49
10,CNc1nc(N2CCC3(CCCNC3=O)C2)nc2c1CCC2 (stereo unspecified),-0.1969
11,O=C(O)c1cccnc1N1CCN(Cc2ccc(F)cc2)C(CCO)C1 (stereo unspecified),-1.62
12,COCCN1C[C@H]2CN(C(=O)C3CC3)CCN2C1=O,0.212
13,O=C(NCC1CC1)[C@@H]1C[C@@H]2CCN(Cc3ccoc3)C[C@@H]2O1,93.16
14,COCCn1/c(=N\C(=O)CN(C)S(C)(=O)=O)sc2cc(C)ccc21,-2.711
15,O=C(NCCc1nnc2n1CCC2)c1ccccc1OC1CCCC1,-0.3605
16,Cc1cc(=O)n(C)cc1NC(=O)Cc1ccc(C(F)(F)F)cc1,-20.5
17,Cc1nccn1CCCNC(=O)C1CCCCN1Cc1ccncc1 (stereo unspecified),-5.862
18,CCn1cnnc1CNC(=O)N(C)Cc1ccc2c(c1)OCO2,127.8
19,CN(C)C(=O)c1cc(-c2ccccc2)[nH]n1,125.1
20,COc1cccc(C(=O)NC(C)CCN2CCOCC2)c1F (stereo unspecified),4.529
21,CN(C)CCN(C)C(=O)c1cn(CC2CCCCC2)nn1,101.9
22,CCCc1cnc(C)nc1N1CCC(F)(F)CC1,-3.547

row,Compound,Percent Effect [%]
1,COCCN1CCCC(c2nc3c([nH]2)CC(C)(C)CNC3=O)C1 (stereo unspecified),-7.15
2,O=C(CSCC1CC1)N1CCc2[nH]nc(COc3ccccc3)c2C1,108.9
3,Fc1ccc(CNCC2Cn3nncc3CO2)cc1.O=C(O)C(F)(F)F (stereo unspecified),10.26
4,CCC(C)CN1CCC(n2cc(C3CCCC3)nn2)CC1 (stereo unspecified),-13.12
5,O=C(NC1(c2nccs2)CCCC1)c1[nH]nc(C2CC2)c1Cl,-0.1495
6,CS(=O)(=O)CCNC(=O)N(Cc1ccoc1)C1CCCCC1,-12.04
7,CN1CCC(c2nc3ccc(-c4cccc(F)c4)cn3n2)CC1.O=C(O)C(F)(F)F,117.6
8,COc1ccc(OCc2cc(C(=O)N3CCSCC3)n[nH]2)c(Cl)c1,-44.95
9,CC(C)N1CCCC(C(=O)N(C)CCCc2cnn(C)c2)C1 (stereo unspecified),-3.497
10,CCOc1ccccc1CSCCn1nc2ccccn2c1=O,-0.2652
11,O=C(N1CCC(OCc2ccccn2)CC1)C1(c2ccc(F)cc2)CC1,-10.1
12,Cc1ccc(Nc2nccc(C3CN(CC(N)=O)C3)n2)nc1,-11.37
13,c1cc(-c2noc([C@@H]3CCCN3CC3CC3)n2)cc(N2CCCC2)n1,1.663
14,O=C(c1cc2c([nH]c1=O)CCC2)N1CCCC1c1cccnc1 (stereo unspecified),-4.003
15,CC(C)c1noc(C[S+]([O-])CC(=O)Nc2cc(F)ccc2F)n1 (stereo unspecified),-11.5
16,Nc1nccnc1C1CN(C(=O)COc2cccnc2)CCO1 (stereo unspecified),107.6
17,CCN(Cc1ccc2c(c1)OCO2)c1ncc(S(N)(=O)=O)s1,-18.45
18,OCCOc1nc(-c2ccccc2Cl)no1,-14.24
19,O=C(Nc1cnc(Oc2ccccc2)nc1)C1CC1,12.01
20,CC(=O)N1CC[C@]2(O)CCN(Cc3nc(C)c[nH]3)C[C@@H]2C1,-2.174
21,COc1cccc2c1OCC(C(=O)N1CCN(S(C)(=O)=O)CC1)C2 (stereo unspecified),0.5994
22,CCC(=O)N(C)C1CCN(Cc2ncc(C)c(OC)c2C)CC1,9.191

row,Compound,Percent Effect [%]
1,Cc1cccc(C2CCCN(C(=O)CN3CCOC3=O)C2)c1 (stereo unspecified),-2.013
2,Clc1ccccc1C1(c2ccnc(-c3ccncc3)n2)CCNCC1,-9.027
3,O=C(NCCNc1ccc(C(F)(F)F)cn1)c1ccc(F)cc1Cl,145.5
4,CC[C@H](C)[C@H](N)C(=O)Nc1nc(-c2cnc(N3CCOCC3)nc2)cs1,101.5
5,Cc1nc2n(n1)CCN(S(=O)(=O)c1ccc(Cl)cc1)C2,-10.09
6,O=C(NCC(F)(F)F)c1coc(COc2cccc(F)c2)n1,-8.912
7,OC(CN1CCC(c2ccn[nH]2)CC1)c1ccccc1F (stereo unspecified),96.43
8,CC(=O)N1CCCN(C(=O)NCCCN(C)S(C)(=O)=O)CC1,-3.578
9,CC(=O)N1CCCC(C(=O)NCCc2nc(Cc3ccccc3)no2)C1 (stereo unspecified),-1.107
10,CN(C)CCN(C)C(=O)c1cnc2c(c1)nc(-c1ccccc1Cl)n2C,-6.044
11,Cc1ocnc1C(=O)N(C)[C@@H]1CC[C@@H](n2ccnc2C)[C@@H]1O,115
12,Fc1cnc(N2CCOC3(CCN(Cc4cccs4)CC3)C2)nc1.O=C(O)C(F)(F)F.O=C(O)C(F)(F)F,104.4
13,Cc1ccsc1[C@@H]1CCN(C(=O)Cn2cc3ccccc3n2)C[C@H]1O,-6.576
14,Cc1cc(C)cc(C(C(=O)O)N(C)CCCN2CCOCC2)c1 (stereo unspecified),10.88
15,Cc1cccc(NC2CCN(C(=O)Nc3cn[nH]c3)CC2)n1,110.2
16,Cc1cc(C)nc(N2CCC(C(=O)Nc3ccc(C(C)C)cc3)CC2)n1,135.6
17,O=C(O)C(F)(F)F.O=C(O)C(F)(F)F.O=C(c1ccnnc1)N1CCN(Cc2ccncc2)c2ncccc2C1,96.92
18,CC1CCCCN1c1nc2c(c(=O)[nH]1)CCN(Cc1cccnc1)C2 (stereo unspecified),-7.907

# From ChEMBL document CHEMBL3988442, “University of Dundee, Small-Polar-MMV Screening Library” (2021)
